# Screens deposited in PubChem by National Center for Advancing Translational Sciences (NCATS).
# This is a sample that favours compounds with a hit; in the whole collection about 11% have one here.
# Pf growth 48h: P. falciparum growth inhibition at 48 hours (one generation) | P. falciparum luciferase growth in erythrocytes, 48 h | Potency, µM (top dose mostly 28.7 µM), for the others: at the top dose activity change, negative = inhibition, hits mostly inhibitors | hit rate 5.9% among 310,000; also: % is scaled to controls: 0 for no effect and ±100 for the full control effect
#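 In quantitative HTS format, infected erythrocytes bearing luciferase-reporter parasites were treated for a single generation at 37 C. Luminescence after adding detection reagent served as the growth measure.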
# VACV mCherry inh: vaccinia inhibition (mCherry reporter); Potency, µM (doses to about 36.5 µM), without a hit: at the top dose activity change, negative = inhibition, hits mostly inhibitors; hit rate 0.63% among 310,000; AID 720579; Vaccinia virus mCherry reporter infection, fluorescence; calls by dose curve; tested in A549 cells; also: % is scaled to controls: 0 for no effect and ±100 for the full control effect; nearly all actives have a fitted effect of over 35% in size
# Pf growth 96h: P. falciparum growth inhibition at 96 hour, primary screen for plastid delayed-death inhibitors; P. falciparum luciferase reporter growth, 96 h; Potency, µM (top dose mostly 28.7 µM), inactives show at the highest dose activity change, negative = inhibition, hits mostly inhibitors; hit rate 6.9% among 320,000; AID 504834; also: % is scaled to controls: 0 for no effect and ±100 for the full control effect
#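 Readout is luminescence from an integrated firefly luciferase in P. falciparum. Red cells, 2% hematocrit and 0.05% parasitemia final, were cultured with compound through two parasite generations (96 hours) at 37 C, 5% CO2.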
# HCV inhibitor: blocks hepatitis C virus; Huh7.5.1 HCVcc-Cre infection, luciferase reporter, 44 h; Potency, µM (top dose mostly 41.8 µM), inactives show at the highest dose activity change, negative = inhibition, hits mostly inhibitors; hit rate 3.4% among 340,000; AID 651820; also: % is scaled to controls: 0 for no effect and ±100 for the full control effect
#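 A cell-based infection assay in which seeded cells (1,000 per well) receive test compound after 4 h, are inoculated with HCVcc-Cre at approximately 0.5 moi, and are incubated 44 h before luminescence detection.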
# Vaccinia Venus: vaccinia inhibition (Venus reporter); Vaccinia virus Venus reporter expression, fluorescence; Potency, µM (titrated, usually from 36.5 µM), without a hit: at the top dose activity change, negative = inhibition, actives largely listed as inhibitors; hit rate 0.46% among 330,000; AID 720580; calls by dose curve; tested in A549 cells; also: % is scaled to controls: 0 for no effect and ±100 for the full control effect; nearly all actives have a fitted effect of over 30% in size
# NS1 inh: blocks influenza NS1 protein function; hit rate 0.4% among 270,000; Potency, µM (highest dose often 46.1 µM), for inactives: top-dose activity, positive = more growth; AID 2326; calls by dose curve; also: actives are rising curves; nearly all actives have a fitted effect of over 50% in size
#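 S. cerevisiae expressing influenza A NS1, grown in glucose, washed, then diluted 1:100 into pH 6.0 -URA galactose medium with 23 nl compound. Growth recovery read as OD600; NS1-free strain serves as control.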
# * hit, by the source's call; i = inactive; ? = inconclusive; . = no result given; [ ] = remark or other dose. Unless noted, calls follow the shape of the dose curve; as a rule, active = well fitted inhibition curve with a large enough effect; inconclusive = small, poorly fitted or top-dose-only effect, or another doubt; inactive = no such curve, though single readings can be large or run the other way. Potency is read from the fitted curve at half-maximal effect.
SMILES,Pf growth 48h,VACV mCherry inh,Pf growth 96h,HCV inhibitor,Vaccinia Venus,NS1 inh
O=C(O)c1ccccc1C(=O)Nc1cccc([N+](=O)[O-])c1,?,i,14.0%,9.6%,-3.5%,0.9%
CCN(C(=O)COc1ccc2ccc(=O)oc2c1)C1CCCCC1,.,-7.4%,.,-4.9%,-8.1%,.
CCCC[C@@H]1C=C(C(=O)O)[C@H](c2ccc3c(c2)OCO3)N1S(=O)(=O)c1ccc(C)cc1,.,i,.,?,-9.0%,.
CCOc1ccc(NC(=O)C(C)Sc2nnc(C)n2C)cc1 (stereo unspecified),7.0%,-9.2%,13.1µM*,16.3%,-8.9%,-5.7%
C[C@@H](C(=O)NCC1CC1)[C@@H]1C[C@@]1(C)[C@@H](NC(=O)OCc1ccccc1)c1ccccc1,4.15µM*,i,4.15µM*,0.562µM*,-18.4%,-8.1%
CCOC(=O)N1CCN(C(=O)c2ccc(Cl)c(NC(=O)c3cccs3)c2)CC1,10.4µM*,.,?,7.7%,.,.
O=C(CN1CCCC1)N1c2ccccc2Sc2ccccc21,?,-3.8%,0.9%,?,-5.7%,?
CCCCCCCCOC(=O)C1=C(C)Nc2nnnn2C1c1cccs1 (stereo unspecified),.,-28.8%,.,-4.0%,-24.4%,-67.1%
CCOC(=O)CC(=O)CSc1nc(-c2cccnc2)ccc1C#N,10.4µM*,-15.8%,.,7.2%,-2.9%,-24.1%
N#C/C(=C\C=C\c1ccccc1[N+](=O)[O-])c1nc(-c2ccc3c(c2)OCO3)cs1,19.5%,-9.7%,28.1%,11.2µM*,4.3%,16.2%
c1cnc2ccc(C(c3nnnn3C3CCCC3)N3CCN(c4nc5ccccc5s4)CC3)cc2c1 (stereo unspecified),5.22µM*,.,1.4%,?,?,?
COc1ccccc1NC(=O)N1CCN(c2cccc(C(F)(F)F)c2)CC1,-24.8%,.,.,11.2µM*,.,-88.0%
CC(C)(C)n1nnnc1C(c1cc2ccccc2o1)N(Cc1ccccc1)Cc1ccccc1 (stereo unspecified),.,?,.,.,-23.0%,.
Cc1cc(NC(=O)COC(=O)c2cccc(S(=O)(=O)N(C)C3CCCCC3)c2)no1,10.2%,i,-2.5%,0.3%,-1.2%,-59.6%
O=C1CCc2cc(S(=O)(=O)NCCC(=O)N3CCN(c4cccc(Cl)c4)CC3)ccc2N1,?,.,10.4µM*,?,.,-5.6%
CN1C(=O)N(c2nnc(C(C)(C)C)s2)C(=O)C1c1ccccc1 (stereo unspecified),30.2%,-17.2%,30.2%,20.0%,-4.5%,0.2%
CC(=O)n1c2ccccc2c2c1c1ccccc1n2C,55.3%,.,-5.2%,2.24µM*,0.1%,-54.0%
COc1ccc(C)cc1NC(=S)N1CCN(c2ccccn2)CC1,24.5%,-10.7%,1.04µM*,-4.5%,-9.4%,8.9%
CN(C)CCNCc1ccc(OC2CCCC2)cc1,.,-9.2%,9.28µM*,.,-6.4%,0.6%
CCCc1nc2ccc(NC(=O)c3cccs3)cc2c(=O)n1Cc1ccccc1Cl,1.85µM*,-1.8%,?,?,-3.4%,1.8%
O=S(=O)(c1ccc(F)cc1)c1nc(-c2ccc(F)cc2)oc1NCCN1CCOCC1,?,-14.0%,.,2.4%,-15.0%,-4.4%
CCOC(=O)C1CCCN(C2CCN(Cc3nc(-c4ccccc4)no3)CC2)C1 (stereo unspecified),-13.4%,i,33.8%,1.6%,-9.6%,2.9%
CC(NC(=O)OC(C)(C)C)C(=O)Oc1cc2oc(=O)cc(-c3ccccc3)c2cc1Cl (stereo unspecified),18.1%,-7.6%,18.9%,-1.6%,-4.5%,-18.9%
COc1cccc(C2C=C(c3ccc(Br)s3)Nc3ncnn32)c1OC (stereo unspecified),?,-4.7%,2.33µM*,-26.3%,-4.7%,-19.6%
O=C(Nc1ccccc1F)c1ccc(COc2ccc(Cl)cc2Cl)o1,20.2%,-3.5%,25.9%,?,2.6%,-6.8%
SMILES,Pf growth 48h,VACV mCherry inh,Pf growth 96h,HCV inhibitor,Vaccinia Venus,NS1 inh
Brc1ccc(CNc2ccc3ncccc3c2)cc1,135.9%,.,0.0%,-1.7%,.,-57.4%
O=C1/C(=C/c2ccccn2)COc2ccccc21,48.1%,-16.3%,-4.0%,19.6%,-8.4%,-3.8%
COc1cccc(C(=O)NNC(=O)Cc2ccc(Cl)cc2)c1,5.1%,.,2.94µM*,-3.7%,.,16.0%
CN(CC(=O)N1CCCCCC1)S(=O)(=O)c1ccc(Br)cc1,8.9%,.,-27.2%,25.3%,.,-2.1%
O=C(Nc1cc(Cl)c(Cl)cc1Cl)c1cccnc1,21.5%,.,-17.7%,0.5%,.,-3.0%
Clc1ccc2noc(-c3ccccc3)c2c1,19.0%,-5.9%,.,31.2%,-0.1%,3.8%
Cc1ccc(N=C(N)N=C(N)N)cc1,9.28µM*,.,?,8.0%,.,-0.6%
CC(CC(=O)N(C)C1CCCCC1)S(=O)(=O)c1ccc2c(c1)NC(=O)CO2 (stereo unspecified),12.7%,11.8%[7.34 µM],7.38µM*,5.0%,0.0%[7.34 µM],-2.1%
Cc1c(NC(=O)c2ccc([N+](=O)[O-])o2)cccc1-c1nc2ncccc2o1,11.7µM*,?,11.4%,?,?,4.1%
Cc1c(OC(C)C(=O)NCc2ccccn2)ccc2c3c(c(=O)oc12)CCCC3 (stereo unspecified),?,.,1.65µM*,?,.,-36.3%
CCCCCc1c2c(cc(O)c1C(=O)O)OC(=O)c1c(cc(OC)cc1C(=O)CCCC)O2,0.0%,i,30.1%,7.9%,0.0%,6.8%
O=C(CSc1nc2ccccc2o1)NCc1ccco1,14.1%,.,?,23.0%,-16.1%,-2.2%
CCn1c(NCc2cc(OC)c(OC)c(OC)c2)nc2ccccc21,-5.3%,?,0.233µM*,-17.7%,-11.6%,11.6%
COc1ccc(N=C2NC(=O)/C(=C/c3ccc(O)c(OC)c3)S2)cc1,-17.6%,?,?,-16.5%,10.5%,26.6%
FC(F)(F)c1nnc2c(Sc3ccccc3)nc3ccc(Cl)cc3n12,?,.,?,11.2µM*,.,1.8%
O=C(OCC(=O)N1CCN(c2ccccc2)CC1)c1cccc([N+](=O)[O-])c1,11.5%,i,9.0%,?,-11.2%,.
Fc1ccc(Nc2nc(NCc3ccco3)c3ccccc3n2)cc1,0.37µM*,.,?,10µM*,.,-51.5%
CC(C)NS(=O)(=O)c1ccc(OCC(=O)Nc2ccc3c(c2)OCO3)cc1,2.4%,i,46.8%,?,-1.4%,.
COc1ccc(N2C(=O)C3CCCN3C2c2ccccc2OC)cc1 (stereo unspecified),.,1.6%,?,6.6%,4.5%,-4.0%
O=C(NC1CCCC1)c1ncn[nH]1,-7.3%,i,6.1%,33.8%,-15.3%,-4.7%
CC(C)(C)C(=O)N1CCn2c1nc1ccccc12,7.1%,-1.8%,2.62µM*,-7.6%,1.3%,-0.5%
C[n+]1ccccc1/C=C/c1cc(Br)ccc1O,0.738µM*,.,?,?,.,-3.4%
COc1cccc(CC2(CO)CCCN(Cc3cn[nH]c3C3CCCCC3)C2)c1 (stereo unspecified),?,.,?,9.8%,.,0.8%
